# Compounds with a hit are over-represented: about 5.2% of the library has one in this group of screens.
# NadD inh = inhibitors of Staphylococcus aureus NadD | purified NadD enzyme, colorimetric absorbance read-out | inhibition, % at 20 µM | 360,000 compounds, 0.78% hits | AID 602399; in the data active = inhibition above about 26%
# esBAF inh = blocks esBAF chromatin remodeling in mouse ES cells; Bmi1-luciferase knock-in reporter, 24 h; 100% = twice the neutral-well signal; reporter increase, % at 12.5 µM; 350,000 compounds, 2% hits; in the data active = activation above about 40%;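 also: 0% = median of the plate's neutral control wells and 100% = double that signal; a rise in the Bmi1 reporter signal indicates esBAF inhibition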
# SKN-1 block = C. elegans SKN-1 inhibition | C. elegans VP596 Pgst-4::GFP/RFP ratio, acrylamide-induced, 24 h | inhibition, % at 21.8 µM | 360,000 compounds, 0.49% hits | AID 624304;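 active = interference check ratio from 0.5 to 1.5 plus GFP to RFP signal ratio inhibition reaching or exceeding a fixed threshold, cut at about 30% in these data, passing the limit was not always enough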
# Vif inh = inhibitors of HIV Vif; HEK293T cells, Vif self-association by quenched fluorescence, imaging, 24 h; AID 602346; 340,000 compounds, 0.35% hits; inhibition, % at 7.49 µM; in the data active = inhibition above about 50%, passing the limit was not always enough
# NR3A LBD binder = modulators (binders) of human NR3A ligand-binding domain; NR3A LBD differential scanning fluorimetry, Tm shift; 0% = protein alone, 100% = glycine-bound protein; Tm shift relative to glycine control, % at 25 µM; 340,000 compounds, 2.5% hits; AID 1259313;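 active = melting temperature shift of at least 10% of the positive control shift, at one fixed dose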
# SMARCA2 activ = SMARCA2 function activation, primary screen | MG213 cells, MMTV-luciferase reporter, dexamethasone, overnight | 370,000 compounds, 1% hits | AID 652017 | activation, % at 9.1 µM; in the data active = activation above about 7.8%;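 also: 0% = vehicle wells and 100% = reference activator wells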
# The depositor's hits bear a star; ? = inconclusive; nt = no result given.
SMILES,NadD inh,esBAF inh,SKN-1 block,Vif inh,NR3A LBD binder,SMARCA2 activ
Oc1[nH]c2ccccc2c1N=Nc1ccccc1F,-8,86*,-13,-11,8,1
CCCSC1=C(C#N)C(c2ccc(OC)cc2)C2=C(CC(C)(C)CC2=O)N1 (centres undefined),-6,0,7,nt,-5,-4
COCCNC(=O)c1nn2c(C(F)(F)F)cc(-c3ccccc3)nc2c1Cl,-2,1,17,106*,2,0
Clc1ccc(/C=N/Nc2ccccn2)cc1,-3,43*,12,15,-8,2
CCCC(=O)Nc1nc2ccc(C(=O)OCC)cc2s1,3,65*,10,5,-1,2
CCOC(=O)C(CCC(C)=O)C(=O)c1ccccc1 (centres undefined),-3,-3,10,-3,3,0
Cc1cc(C)n(CC(=O)NC2CCCc3c2cnn3-c2ccc(C)c(C)c2)n1 (centres undefined),2,59*,7,-4,-8,-2
Cc1noc(C)c1C(=O)OCC(=O)NC(=O)NC12CC3CC(CC(C3)C1)C2,3,12,2,-2,-3,-3
COc1ccc2c(CCNC(=O)Nc3ccccc3)c[nH]c2c1,-3,nt,10,?,7,2
O=C(Nc1ccc2c(c1)OCO2)N[C@H]1CC[C@@H](CC(=O)N2CCN(c3ccccc3)CC2)O[C@H]1CO,nt,2,nt,nt,nt,nt
O=C(COc1cccnc1[N+](=O)[O-])N1CCN(S(=O)(=O)c2ccc3ccccc3c2)CC1,2,nt,-6,nt,14*,-2
CCOc1cc(C(N)=O)cc(Br)c1OC,4,-12,44*,-7,1,-1
COCC#Cc1ccc2c(c1)O[C@H](CN(C)Cc1cccnc1)[C@H](C)CN([C@@H](C)CO)S2(=O)=O,nt,0,nt,nt,nt,nt
COc1ccc(Nc2nc(N)nc(CSC(=S)N3CCOCC3)n2)cc1,-5,49*,-2,34,0,7
O=C1OC(c2ccc(F)cc2)=C/C1=C\c1ccc(O)cc1,4,21,15,-3,17*,-2
C[C@@H]1CN([C@@H](C)CO)S(=O)(=O)c2ccc(C#CCN(C)C)cc2O[C@@H]1CN(C)C(=O)C1CC1,nt,-4,nt,nt,nt,nt
COc1ccc(Cl)cc1C(=O)NC(=S)Nc1cc(-c2nc3ccccc3[nH]2)ccc1C,34*,34,13,-10,18*,2
CO[C@H]1CN(C)C(=O)c2cc(NC(C)=O)ccc2OC[C@@H](C)N(C(=O)c2cnccn2)C[C@@H]1C,nt,-6,nt,nt,nt,nt
Cc1ccc(-c2csc(NC(=O)c3cccc([N+](=O)[O-])c3)n2)cc1,7,-1,18,1,25*,0
Cc1cccc(/C=C\c2nc3ccccc3c(=O)[nH]2)c1,-6,nt,-5,1,0,5
COc1cccc(S(=O)(=O)Nc2ccc3c(c2)[C@H]2C[C@@H](CC(=O)N4CCCCC4)O[C@H](CO)[C@H]2O3)c1,nt,3,nt,nt,nt,nt
COCC(=O)Nc1ccc2c(c1)[C@H]1C[C@H](CC(=O)NCCN3CCCCC3)O[C@@H](CO)[C@H]1O2,nt,5,nt,nt,nt,nt
c1cnc2ccc(-c3ccc4ncccc4c3)cc2c1,-3,-1,74*,18,0,2
O=C(/C=C/c1ccc2c(c1)OCO2)Nc1nc2ccccc2s1,11,nt,0,4,14*,0
CC(C)NC(=O)N(C)C[C@@H]1OCCCC[C@@H](C)Oc2ccc(NS(=O)(=O)c3cccs3)cc2C(=O)N([C@H](C)CO)C[C@H]1C,nt,9,nt,nt,nt,nt
SMILES,NadD inh,esBAF inh,SKN-1 block,Vif inh,NR3A LBD binder,SMARCA2 activ
C[C@@H](NC(=O)c1[nH]cnc1C(=O)Nc1cccc(Cl)c1)c1ccccc1,2,-2,10,-6,26*,1
Cc1ccc(-c2cc3nc(-c4ccc(Br)cc4)cc(N)n3n2)cc1,19,nt,1,1,39*,-1
CCCCOc1ccc(C(=O)N=c2sccn2C)cc1OC,-1,57*,18,-13,1,3
Cc1ccc(NC(=O)c2ccccc2O)cc1,-1,20,18,-1,-6,5
Cc1ccc(C(=O)Nc2sc3c(c2C(=O)O)CCC(C)C3)o1 (centres undefined),-7,49*,1,-4,0,1
CCOC(=O)c1cnc(-n2nc(C)cc2C)nc1NC1CCCC1,7,nt,12,-24,-4,-6
O=C(NCC1CC1)[C@@H]1[C@@H](CO)[C@@H]2Cn3c(ccc(-c4cccnc4)c3=O)[C@@H]2N1C(=O)NC1CCCC1,nt,4,nt,nt,nt,nt
CC(C)c1ccc(NC(=O)c2cc(S(=O)(=O)N3CCCC3)c[nH]2)cc1,0,10,1,nt,-11,-3
O=C(Nc1ccc(Br)cn1)c1ccc(Br)s1,-2,45,31,1,8,3
Cc1cc(N)c2cc(NC(=O)/C=C/c3ccccc3Cl)ccc2n1,5,-82,29,-1,18*,nt
C[C@@H]1CN([C@H](C)CO)C(=O)c2cccc(NC(=O)NC3CCCCC3)c2O[C@@H]1CN(C)C(=O)Nc1cccc2ccccc12,nt,3,nt,nt,nt,nt
Cc1cc(Nc2ccc([N+](=O)[O-])cc2)nc2ccccc12,4,nt,6,-3,39*,2
C[C@H](CO)N1C[C@H](C)[C@@H](CN(C)Cc2ccc(C(=O)Nc3ccccc3N)cc2)Oc2ccc(NC(=O)NC3CCCCC3)cc2CC1=O,nt,-11,nt,nt,nt,nt
COc1ccc(NC(=O)CN(C)C(=O)c2cc(-c3ccc(Cl)cc3)nc3ccccc23)cc1,3,nt,-2,8,14*,-2
O=C(CSC1=NS(=O)(=O)c2cc(Cl)ccc2N1)c1ccc(Cl)cc1,1,nt,7,-7,12*,0
CC(C)CC#Cc1ccc2c(c1)O[C@@H](CN(C)C(=O)C1CCCCC1)[C@H](C)CN([C@H](C)CO)S2(=O)=O,nt,0,nt,nt,nt,nt
O=C(Nc1ccc2nn(-c3ccccc3)nc2c1)c1ccco1,-2,62*,-7,-1,7,4
COc1ccccc1[C@H]1C(c2ccc(F)cc2)=NN(c2ccccc2)[C@@H]1CO,2,-8,8,1,-6,-5
O=C(COc1ccccc1)Nc1nc2cc3c(cc2s1)OCO3,-4,13,-13,5,14*,1
Cc1ccc(Nc2nnc(SCC(=O)NCC3CCCO3)s2)cc1C (centres undefined),-3,47*,-16,-7,0,2
CC(=O)Oc1cccc(N2C(=O)c3cccc4c([N+](=O)[O-])ccc(c34)C2=O)c1,-2,-7,-16,118*,-2,6
O=C(Cn1ncc2c([nH]c3ccccc32)c1=O)N1CCCCC1,0,nt,8,2,1,-1
C/C(=N\NC(=O)c1cccc([N+](=O)[O-])c1)c1ccncc1,-2,nt,3,-4,1,3
COC(=O)CN1C(=O)[C@H]2[C@@H](/C=C/c3ccccc3)N3C(=O)CN(Cc4ccc(-c5ccccc5)cc4)C(=O)[C@@]3(C)[C@H]2C1=O,1,1,8,10,2,0
CCN1[C@@H]2c3ccc(-c4ccccc4)c(=O)n3C[C@H]1[C@H](CO)[C@H]2C(=O)NCc1ccccc1,nt,-4,nt,nt,nt,nt

# Bioassay records deposited in PubChem BioAssay by several laboratories.
